From PubChem BioAssay
A selection: hits, their analogues and other compounds. The true share with any hit is near 3.5%.
MITF primary = inhibitors of human MITF; AlphaScreen MITF homodimerization, bead proximity signal; inhibition, % at 2.6 µM; 650,000 compounds, 0.91% hits; AID 1259374; in the data active means inhibition above about 50%;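 further: 0% = vehicle wells with protein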
FBW7 activator = activators of human E3 ligase FBW7. 650,000 compounds, 0.13% hits. AID 1259310. normalized activity (activation), % at 26.1 µM. AlphaScreen FBW7–phospho-cyclin E peptide binding, activator screen; in the data active means normalized activity above about 1.9%;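 further: purified mutant Fbw7 with reduced substrate affinity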
GPR151 ag = human GPR151 activation; activation, % at 11.2 µM; 650,000 compounds, 1% hits; PathHunter beta-arrestin GPR151 cells, luminescence; in the data active means activation above about 4.9%;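 further: 0% = median of compound wells and 100% = cells with positive control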
TEAD-YAP block = TEAD-YAP interaction inhibition | HEK-TIYL cells, TEAD-Gal4/YAP UAS-luciferase luminescence | inhibition, % at 9.12 µM | 640,000 compounds, 1.4% hits; in the data active means inhibition above about 32%;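 further: 0% = median of test compound wells and 100% = reference inhibitor wells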
Numbers without * were called inactive.

SMILES	MITF primary	FBW7 activator	GPR151 ag	TEAD-YAP block
N#CC(Cl)CNS(=O)(=O)c1ccc(Cl)cc1 (stereo unspecified)	-1.0	0.0	-2.0	47.0*
COc1ccc(CNC(=O)N2CCC(c3nnc(C4CC4)s3)CC2)cc1	4.9	3.1*	0.4	4.4
COc1ccc(OC)c(Nc2cc(C)nc3ccccc23)c1	-2.8	-0.1	0.4	37.1*
O=C(NC1CC1)c1cncc(-c2cccs2)c1	17.9	0.1	-0.3	-7.3
COc1ccccc1NC(=O)CN(C)C	13.6	0.3	1.5	1.7
